HCT116 PTEN-null = growth suppressors of cells with PTEN tumor suppressor deletion; HCT116 PTEN-null viability, CellTiter-Glo, 60 h; stronger effect = lower value; AID 827; viability, % at 10 µM; 140,000 tested, 1.2% active;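 active means viability at or below a set limit, 4 SD under the median of all tested compounds, cut at about 3.7% in these data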;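 further: PTEN knockout HCT116 line with beta catenin targeted HCT116 as companion control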
ROMK primary = modulators of human ROMK potassium channel. P48048. Tet-inducible ROMK, thallium flux fluorescence; actives lie on both sides. B-score at 10 µM. 130,000 tested, 2% active;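 active means signal ratio slope over the read window, or its plate-corrected B-score, at least 3 SD from the plate mean, either direction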;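 further: B-score of the F/F0 ratio slope over 7 to 12 s after thallium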
Insulin prom inh = TRM-6 insulin promoter activity inhibition | TRM-6 cells (human fetal islet line), insulin promoter-eGFP reporter, imaging; reporter expression induced with tamoxifen | inhibition, % at 2 µM | 130,000 tested, 0.9% active;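 active means inhibition above the mean plus 3 SD, with well images judged a real hit on visual review, cut at about 60% in these data, passing the limit was not always enough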
HCT116 bCat-KO = beta-catenin-lacking colon tumor cell growth suppression. HCT116 beta-catenin knockout viability, CellTiter-Glo, 60 h; stronger effect = lower value. viability, % at 10 µM. 140,000 tested, 1.5% active. AID 818;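 active means viability at or under a set limit, the compound median less 4 SD, cut at about 6% in these data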;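 further: 0% = Hyamine 1622 control at 20 µM and 100% = untreated cell control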
p97 inhibitor = human p97 ATPase inhibition | P55072 | recombinant p97 ATPase, Kinase-Glo ATP luminescence, 3 h | inhibition, % at 8 µM | 220,000 tested, 0.42% active; in the data active means inhibition above about 15%;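 further: 0% = DMSO vehicle and 100% = wells lacking enzyme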
Target sequence (P55072 whole entry, looked up): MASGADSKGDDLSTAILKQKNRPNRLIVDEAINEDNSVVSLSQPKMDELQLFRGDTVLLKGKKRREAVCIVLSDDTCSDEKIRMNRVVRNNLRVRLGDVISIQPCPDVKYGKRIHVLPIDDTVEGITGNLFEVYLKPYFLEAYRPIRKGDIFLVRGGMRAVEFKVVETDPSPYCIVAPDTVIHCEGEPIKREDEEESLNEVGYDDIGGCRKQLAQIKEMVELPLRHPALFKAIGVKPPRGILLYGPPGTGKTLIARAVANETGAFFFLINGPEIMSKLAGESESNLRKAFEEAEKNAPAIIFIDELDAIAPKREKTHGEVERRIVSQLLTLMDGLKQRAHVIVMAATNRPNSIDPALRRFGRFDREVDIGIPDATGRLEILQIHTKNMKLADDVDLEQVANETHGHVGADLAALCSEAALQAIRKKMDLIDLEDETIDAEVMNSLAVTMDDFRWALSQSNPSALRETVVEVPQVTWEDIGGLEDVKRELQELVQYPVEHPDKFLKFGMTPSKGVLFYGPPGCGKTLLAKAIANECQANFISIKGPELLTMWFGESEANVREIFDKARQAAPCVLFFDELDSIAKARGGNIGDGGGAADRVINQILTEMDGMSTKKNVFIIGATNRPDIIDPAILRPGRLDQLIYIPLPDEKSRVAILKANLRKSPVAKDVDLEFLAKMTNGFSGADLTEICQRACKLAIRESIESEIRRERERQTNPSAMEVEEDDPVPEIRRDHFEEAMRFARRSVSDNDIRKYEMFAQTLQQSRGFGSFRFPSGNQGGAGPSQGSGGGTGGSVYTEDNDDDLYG
Lmaj promast = inhibitors of Leishmania major promastigote growth; inhibition, % at 10 µM; Leishmania major promastigotes, resazurin fluorescence viability; 200,000 tested, 9% active; in the data active means inhibition above about 50%;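 further: promastigotes grown with compound for 44 hours at 28 °C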
Active calls of the source: *; u = inconclusive; x = no result shown. Sampled rows, rich in hits. Any-hit rate of the full collection: about 10%.

SMILES	HCT116 PTEN-null	ROMK primary	Insulin prom inh	HCT116 bCat-KO	p97 inhibitor	Lmaj promast
COc1ccc(/C=N/NC(=O)c2cccc(OC(F)(F)C(F)F)c2)c(OC)c1OC	104	-1.2	23	98	4	9
O=C(/C=C/c1ccccc1Cl)Nc1ccncc1	77	x	-57	58	0	100*
COCCCNCCOCCOc1ccc(C)cc1[N+](=O)[O-]	84	0.08	-40	88	1	94*
S=C(Nc1ccccc1)NC1CCN(Cc2ccccc2)CC1	x	-0.84	x	x	6	91*
CCCCS(=O)c1c(O)c2ccccc2[nH]c1=O (stereo unspecified)	94	-0.36	8	92	3	-5
CCOC(=O)c1c(O)c2cc(Cl)ccc2n(CC)c1=O	x	x	x	x	-6	x
COc1ccccc1CNC(=O)C(NC(=O)c1ccccc1C)C(C)C (stereo unspecified)	x	-0.084	-36	x	3	-4
COc1cc([N+](=O)[O-])ccc1NC(=O)CC(C)C	98	-0.64	0	96	-3	-5
CC1CCCN(CCCOc2ccccc2-c2ccccc2)C1 (stereo unspecified)	x	-2	x	x	-1	94*
Cc1nc2ccc(S(=O)(=O)NCC(=O)N(C)Cc3ccccc3)cc2s1	x	0.65	-29	x	2	2
CCNCc1ccc(OCc2ccccc2F)c(OC)c1	x	x	x	x	-4	81*
CN(C)CCOCCOc1ccc(Cl)cc1C(C)(C)C	x	-3.2	x	x	1	98*
Cc1cnc(CN2CCc3c([nH]c4ccccc34)C2C2CCCCC2)[nH]1 (stereo unspecified)	x	x	-85	x	3	54*
Cc1onc(-c2ccccc2)c1C(=O)Nc1ccccc1N1CCOCC1	86	x	-25	84	2	69*
COC(=O)Nc1ccc(S(=O)(=O)N2CCCC(C(=O)NC3CCS(=O)(=O)C3)C2)cc1 (stereo unspecified)	99	x	35	87	6	58*
COc1cc(Cl)c(C)cc1NC(=O)CCCn1c(=O)oc2ccccc21	93	-0.37	-30	87	-8	53*
COc1ccc(NC(=S)N/N=C/c2cccn2Cc2ccccc2F)cc1	x	0.21	x	x	3	0
O=C(Nc1ccc2c(c1)OCO2)C1CCN(Cc2cnn(-c3ccccc3)c2-n2cccc2)CC1	61	-2.5	-32	45	-7	98*
C=CCOc1ccccc1CN1CCSCC1	81	-1.1	x	74	0	98*
Nc1nc(NCCCN2CCOCC2)nc(Nc2ccccc2F)c1[N+](=O)[O-]	x	x	x	x	3	x
Cc1ccc(OCCn2c(NC(=O)c3ccco3)nc3ccccc32)cc1	68	0.15	x	64	7	27
Cn1c(NCCCN2CCOCC2)nc2c1c(=O)n(Cc1ccc(Cl)cc1)c(=O)n2C	73	1.3	x	92	-1	74*
Cn1c(=O)c2ncn(CC(=O)N/N=C/c3ccco3)c2n(C)c1=O	102	0.22	-10	96	1	-3
Cc1ncc([N+](=O)[O-])n1Cc1cccc(F)c1	x	-0.47	-27	x	-1	85*
CCOc1cc(CNCc2cccnc2)ccc1OCC(=O)NC(C)(C)C	x	-1.4	x	x	2	83*
SMILES	HCT116 PTEN-null	ROMK primary	Insulin prom inh	HCT116 bCat-KO	p97 inhibitor	Lmaj promast
O=C(COC(=O)c1ccccc1Cl)NC(=O)NCc1ccccc1	106	0.03	-8	101	4	83*
COc1ccc2c(CCNC(=O)c3ccc([N+](=O)[O-])cc3)c[nH]c2c1	x	-0.64	45	x	-2	9
COc1ccc(C(C(=O)NC2CCCCC2)N(C(=O)CCl)c2cccc(Cl)c2)cc1 (stereo unspecified)	1.6*	x	x	2.3*	2	100*
CC(C)Cc1cc(C(=O)NCc2cccnc2)no1	93	x	x	92	-3	-7
Cc1cc2cc(C(c3nnnn3Cc3ccccc3)N3CCc4ccccc43)c(=O)[nH]c2cc1C (stereo unspecified)	84	0.74	-23	82	3	99*
Cc1cc(C)c2nc(N3CCC(C(=O)NCCCN4CC(C)CC(C)C4)CC3)sc2c1 (stereo unspecified)	x	-2.5*	-63	x	-4	99*
COCCN(C(=S)Nc1c(C)cc(C)cc1C)C(C)c1cccs1 (stereo unspecified)	x	0.18	36	x	4	98*
Cc1ccc(F)c(NC(=O)/C(C#N)=C(\O)c2ccc(C(C)(C)C)cc2)c1	x	5.7*	x	x	6	0
CCOc1cc(S(=O)(=O)NCc2ccccc2)ccc1Br	x	0.42	-72	x	0	8
C/C(=N\Nc1ccc(Cl)c(Cl)c1)c1ccc(-n2ccnc2)cc1	68	-0.022	5	75	-1	58*
Cc1ccc(C)c(N2CCN(S(=O)(=O)c3ccc4c(c3)CCC(=O)N4)CC2)c1	90	0.039	16	91	-1	-4
C[C@H]1COC2=C1C(=O)C(=O)c1c2ccc2c1CCCC2(C)C	x	x	x	x	6	8
COc1ccc(/C=C/C(=O)NCCc2ccc(S(N)(=O)=O)cc2)cc1	87	0.85	-8	88	2	62*
CCN1CCN(Cc2c(O)ccc3c2O/C(=C\C=C\c2ccccc2)C3=O)CC1	62	x	0	63	-2	96*
CC/C(=N/O)c1cnnc(SC)n1	94	-0.14	-22	101	-8	-3
Cc1nc(C)n(CC(=O)N2CCCC(C(=O)c3cccc4ccccc34)C2)n1 (stereo unspecified)	x	x	x	x	2	-5
N/C(=N\S(=O)(=O)c1ccc(Cl)s1)c1ccccc1	103	-2.3	x	91	4	-5
COc1cccc(CNc2ccccc2O)c1OCc1ccccc1F	x	1.2	x	x	-4	62*
COc1cccc(-c2nnc(NC(=O)c3ccc4ncsc4c3)o2)c1	25	0.48	0	22	-5	82*
O=C(C1CCCO1)N1CCN(c2ccccn2)CC1 (stereo unspecified)	x	0.2	30	x	5	-4
Cc1ccc(NC(=O)COc2ncnc3cc([N+](=O)[O-])ccc23)cc1S(=O)(=O)N1CCOCC1	x	x	x	x	-4	x
CC(=O)[C@@]1(O)CC[C@H]2[C@@H]3CCC4=CC(=O)CC[C@]4(C)[C@H]3CC[C@@]21C	83	x	-95	81	1	-5
COc1ccc(S(=O)(=O)N2CCCC2C(=O)Nc2ccc(C)cc2)cc1 (stereo unspecified)	97	x	-39	92	0	3
COC(=O)c1ccc(CSc2nc3c(c(=O)n2-c2ccccc2)SCC3)o1	91	x	-20	81	1	87*
O=C(Nc1ccc(S(=O)(=O)Nc2nccs2)cc1)c1cccc(N2C(=O)c3ccccc3C2=O)c1	x	-0.029	x	x	3	-5
CCOc1cc(C(N)=O)cc(Cl)c1OCc1ccccc1	x	-0.95	x	x	3	2
Cc1cccc2c(C(=O)n3cccn3)cc(-c3ccccc3Cl)nc12	87	x	x	85	-3	-6
Cc1c(Cl)cnc(NC(=O)COC(=O)c2ccc3ncsc3c2)c1Cl	100	x	u	87	1	62*

Screening data deposited in PubChem BioAssay by several laboratories.
